Only some compounds are listed: those with a hit (about 3.7% of all), similar ones and a draw of the others.
HTT promoter inh = HTT promoter inhibition; HEK293 HTT promoter firefly luciferase reporter, 24 h; Potency, µM (doses to about 57.5 µM), hits mostly inhibitors; hit rate 0.93% among 48,000; note: nearly all actives have a fitted effect of over 50% in size
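Firefly luciferase readout (Dual-Glo, 10 min RT) after 24 h, 37 °C compound exposure (final up to 57.5 uM) of HEK293 reporter cells cultured 24 h beforehand; PTC124 at 50 uM final as control inhibitor; activity scaled vehicle 0%, zero RLU -100%.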
HTT-AS act = activates huntingtin-antisense promoter activity | HEK293 HTT-AS promoter firefly luciferase reporter, 24 h; response scale: percent change from vehicle, -100% = no light | Potency, µM (series often up to 57.5 µM), hits mostly activators | hit rate 0.24% among 48,000; note: nearly all actives have a fitted effect of over 55% in size
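Firefly luciferase readout (Dual-Glo, 10 min RT) after 24 h, 37 °C compound exposure (final up to 57.5 uM) of HEK293 reporter cells cultured 24 h beforehand; PTC124 at 50 uM final as control inhibitor; activity scaled vehicle 0%, zero RLU -100%.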
DRV1 agonist = GPR32 (DRV1) agonism, beta-arrestin recruitment; O75388; CHO-K1 GPR32 beta-arrestin PathHunter luminescence, 90 min; zero percent set by DMSO-only wells; hit rate 2.5% among 48,000; activation, % at 76.9 µM;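 active = activation of at least 60% and not above a set upper limit, about 1 call in 100 departs from these limits; inconclusive = activation of 40% to 60%, or above that upper limit; inactive = activation under 40%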
Target sequence (O75388 whole entry, looked up): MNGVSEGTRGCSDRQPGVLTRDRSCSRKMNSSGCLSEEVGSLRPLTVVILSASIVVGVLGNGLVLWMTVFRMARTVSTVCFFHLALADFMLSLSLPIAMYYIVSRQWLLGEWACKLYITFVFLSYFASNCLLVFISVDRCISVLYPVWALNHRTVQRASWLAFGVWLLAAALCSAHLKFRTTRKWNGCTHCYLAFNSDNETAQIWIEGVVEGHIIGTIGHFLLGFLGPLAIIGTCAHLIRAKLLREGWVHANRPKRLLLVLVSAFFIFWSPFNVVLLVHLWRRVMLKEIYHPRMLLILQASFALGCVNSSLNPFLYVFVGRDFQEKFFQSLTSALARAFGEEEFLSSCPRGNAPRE
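Cells are plated overnight, treated with compounds in DMSO for 90 minutes at 37 °C, and developed with PathHunter detection reagent for 1 hour before luminescence is read; signal reflects beta-arrestin binding to GPR32 in engineered CHO-K1 cells.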
A number is an active result; i = inactive; ? = inconclusive; nt = no result given; [ ] = dose if it differs, or a comment. Unless noted, calls come from the whole dose curve; as a rule, active = well fitted curve in the direction sought with a large enough effect; inconclusive = small, poorly fitted or top-dose-only effect, or another doubt; inactive = no such curve, though single readings can be large; an effect the other way counts as inactive or inconclusive.

SMILES | HTT promoter inh | HTT-AS act | DRV1 agonist
Cc1ccc(Nc2nc3nonc3nc2Nc2cccc(C(F)(F)F)c2)cc1Cl | 1.3µM | i | i
O=C(NCCn1cc(SCc2ccccc2F)c2ccccc21)c1cccs1 | ? | i | 66.5
CCCCC(CC)CNC(=O)CC(C)OC(=O)CCC(=O)O (configuration not stated) | i | ? | i
CN1[C@@H]2CCC[C@@H]1CC(NC(=O)c1nn(C)c3ccccc13)C2 (some centres not stated) | i | i | nt
CCc1cccc(NS(=O)(=O)c2ccc3c(c2)CC(C)N3C(=O)C2CC2)c1 (configuration not stated) | 14µM | i | i
CCOc1ccc(NC(=O)c2sc3ccccc3c2Cl)cc1 | nt | nt | 70
Cc1ccccc1NC(=O)CSc1nc2ccc(NC(=O)CCc3ccccc3)cc2s1 | i | i | i
CCOc1ccc(S(=O)(=O)N(CC(=O)NCCc2ccc(OC)cc2)c2ccccc2)cc1 | i | i | i
CCOc1ncc(F)c(=O)[nH]1 | i | i | i
COC(=O)CN1C(=O)CSc2ccc(S(=O)(=O)Nc3c(C)cc(C)cc3C)cc21 | nt | nt | i
C=CC(=O)N1CCc2ccc(-n3c(=O)ccc4cnc5ccc(-c6cnn(C)c6)cc5c43)cc21 | ? | i | nt
Cc1cccc(-c2nnc(SCC(=O)N3CCCCC3)o2)c1 | i | ? | i
N#CCC(=O)NN | i | i | i
COc1cccc2cc(-c3nc(C4CCC(C(=O)O)CC4)n4ncnc(N)c34)[nH]c12 (configuration not stated) | ? | i | nt
COc1cccc2c1C(=O)c1c(O)c3c(c(O)c1C2=O)C[C@@](O)(C(C)=O)C[C@H]3O[C@H]1C[C@H](N)[C@H](O)[C@H](C)O1 | ? | i | nt
CCOc1cccc(NC(=O)C2CC(=O)N(C)C(=Nc3ccc(F)cc3)S2)c1 (configuration not stated) | ? | i | 77.6
O=C1CCCC(=O)C1C(=O)c1ccc(C(F)(F)F)cc1[N+](=O)[O-] | i | i | nt
COc1cc2c(cc1NC(=O)COc1ccc(Br)cc1)oc1ccccc12 | i[11.5 µM] | ? | i
Cc1ccc(-n2ccnc(NCCc3ccc(S(N)(=O)=O)cc3)c2=O)cc1C | ? | i | 95.2
COc1cccc(NC(=O)CSc2nnc(COc3ccc(Cl)cc3)o2)c1 | nt | nt | i
Cc1ccc(CSc2nc3ccc(NC(=O)COc4ccccc4)cc3s2)cc1 | i | i | 73.8
CCN(c1cccc(C)c1)S(=O)(=O)c1ccc2[nH]cc(C(=O)NCCCOC)c(=O)c2c1 | ? | i | 96.5
Cc1cc(F)ccc1-n1nnc(C(N)=O)c1C | i | i | i
CCn1c(=O)c2cc(C(=O)NCCCN3CCN(c4ccc(F)cc4)CC3)sc2c2ccccc21 | i | i | i
CCN(CC)CCNC(=O)c1ccc(-c2nc(CN3CCc4ccccc43)c(C)o2)cc1 | i | i | 97
SMILES | HTT promoter inh | HTT-AS act | DRV1 agonist
Cc1ccc(OCC(=O)Nc2ccc3nc(SCc4ccccc4)sc3c2)cc1 | i | i | i
Cc1nc2c(-c3ccccc3)c(C)nn2c(C)c1CCC(=O)Nc1ccccc1F | ? | i | 60.5
COc1cc2c(cc1NC(=O)C(C)Oc1ccccc1)oc1ccccc12 (configuration not stated) | i | 4µM | i
Cc1c(Cl)cccc1NS(=O)(=O)c1ccc2[nH]cc(C(=O)NC3CCCC3)c(=O)c2c1 | ? | i | 101.3
Cc1ccccc1CSc1cn(CCNC(=O)c2cccs2)c2ccccc12 | ? | i | i
CO[C@H]1/C=C\O[C@@]2(C)Oc3c(C)c(O)c4c(O)c(c(C=NN5CCN(C6CCCC6)CC5)c(O)c4c3C2=O)NC(=O)C(C)=CC=C[C@H](C)[C@H](O)[C@@H](C)[C@@H](O)[C@@H](C)[C@H](OC(C)=O)[C@H]1C | ? | i | nt
Cc1ccc(F)c(NC(=O)Nc2ccc(-c3cccc4[nH]nc(N)c34)cc2)c1 | i | i | nt
Cc1n[nH]c(C)c1Cc1sc2c(c1C(=O)N1C[C@H](O)CO1)c(=O)n(C)c(=O)n2CC(C)C | i | i | nt
Cc1cc(-c2ccc(S(=O)(=O)N3CCN(c4ccc(Cl)cc4)CC3)s2)on1 | i | i | i
COc1ccc(Nc2nc(N)nc(CSc3nc4ccccc4s3)n2)cc1 | ? | i | ?
CCOC(=O)c1ccc(N2C(=O)c3n[nH]c(-c4ccco4)c3C2c2ccc(OCC)cc2)cc1 (configuration not stated) | 20µM | i | i
COc1cccc(N2CCN(C(=O)c3ccc4nc(N5CCC(C)CC5)sc4c3)CC2)c1 | ? | i | i
CCOC(=O)CSc1nc2ccc(NC(=O)c3cccc(F)c3)cc2s1 | i | ? | 73
CNC(=O)c1ccc2c(C(=Nc3cccc(CN(C)C)c3)c3ccccc3)c(O)[nH]c2c1 | ? | i | nt
CCCNC(=O)c1cc2n(n1)CCCN(Cc1ccc(C)cc1)C2=O | i | i | i
COC(=O)C(NC(=O)CCc1c(C)nc2c(c(C)nn2-c2ccccc2)c1C)C(C)C (configuration not stated) | i | i | i
COc1ccc(-n2ccnc(NCc3ccccc3Cl)c2=O)cc1OC | i | i | i
Cc1ccc(NS(=O)(=O)c2ccc3c(c2)NC(=O)CCS3)c(Br)c1 | ? | i | 120
COc1cc(NC(=O)CSc2nc(-c3ccco3)cc(C(F)(F)F)n2)cc(OC)c1OC | 12.6µM | i | i
CC(O)(C#Cc1ccc2c(c1)N(c1nc(N)ncc1Cl)CC2)c1nccs1 (configuration not stated) | ? | i | nt
CC(C)=CCC/C(C)=C/CC/C(C)=C/CCC(=O)OC/C=C(\C)CCC=C(C)C | i | i | i
Cc1cc(=O)n(CC(=O)N2CCN(c3ccccc3F)CC2)c2c1c(C)nn2C | 20µM | i | i
O=C(CC1N=C2c3ccccc3N=C(SCc3ccc(Cl)cc3)N2C1=O)NCCc1ccccc1 (configuration not stated) | ? | i | 74
COC(=O)[C@]12CCC(C)(C)C[C@@H]1[C@@H]1C(=O)C=C3[C@@]4(C)C=C(C#N)C(=O)C(C)(C)[C@@H]4CC[C@@]3(C)[C@]1(C)CC2 | ? | i | nt
COc1ccc(CC2SC(=O)NC2=O)cc1C(=O)NCc1ccc(C(F)(F)F)cc1 (configuration not stated) | i | i | nt
SMILES | HTT promoter inh | HTT-AS act | DRV1 agonist
CN1C(=O)C(C)(C)c2cc(S(=O)(=O)N3CCCC3C(=O)Nc3ccc(F)cc3)ccc21 (configuration not stated) | ? | i | i
COc1ccc(CN(C(=O)c2cc3ccccc3oc2=O)C2CCS(=O)(=O)C2)cc1OC (configuration not stated) | i | 11µM | i
CCOc1ccc(NC(=O)c2ncn(-c3ccccc3)n2)cc1 | i | 8.9µM | i
CC(C)[C@H](O)C(=O)N[C@@H](C)C(=O)N[C@@H]1C(=O)N(C)CCc2ccccc21 | i | i | nt
CO[C@@H]1[C@@H](O[C@@H]2O[C@H](C)[C@@H](O[C@H]3C[C@@](C)(O)[C@@H](O)[C@H](C)O3)[C@H](N(C)C)[C@H]2O)[C@@H](CC=O)C[C@@H](C)[C@@H](O[C@@H]2CC[C@H](N(C)C)[C@@H](C)O2)/C=C/C=C/C[C@@H](C)OC(=O)C[C@H]1OC(C)=O | i | i | i
CC(Cc1cccc(C(F)(F)F)c1)NCCOC(=O)c1ccccc1 (configuration not stated) | i | i | 63
COc1ccc(CNC(=O)C(=O)NCC(c2cccnc2)N2CCN(c3ccccc3)CC2)cc1 (configuration not stated) | 13µM | i | i
COc1ccc(NC(=O)CCc2nc3cccnc3n2-c2ccccc2)cc1Cl | ? | i | i
Cc1ccc(NC(=O)C2CCN(S(=O)(=O)c3cccc4nonc34)CC2)c(Cl)c1 | i | i | i
